# Numbering of substitutions follows the chain as printed; changes in the protein carry UniProt numbers. In all, about 16,000 sequences were measured (“ka relative to ugcaugu”: median about 0.096, highest 2% from about 0.35 on). The entries come from a sample that favours the highest values as a whole.
# T1: RBFOX1 RRM RbFoxmut (Fox-RRM*) (Homo sapiens, UniProt Q9NWB1 109-208, R118D;E147R;N151S;E152T)
# T1 sequence: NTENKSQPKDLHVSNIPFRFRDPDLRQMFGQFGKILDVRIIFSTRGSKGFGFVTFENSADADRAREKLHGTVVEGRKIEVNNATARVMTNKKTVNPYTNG
# B1: UCAUCAU (DNA:RNA)
# RNA: GGGAGACCGGAAUUCAGAUUGUCCUCAUCAUUUAAAUCCCGUCGUAGCCACCA
# DNA 1: CAATCTGAATTCCGGTCTCCC
# DNA 2: TGGTGGCTACGACGGGATT
# B2: UGCGCUU (DNA:RNA)
# RNA: B1 RNA with C26G, A27C, U28G, A30U
# DNA 1: CAATCTGAATTCCGGTCTCCC
# DNA 2: TGGTGGCTACGACGGGATT
# B3: AUGACGC (DNA:RNA)
# RNA: B1 RNA with U25A, C26U, A27G, U28A, A30G, U31C
# DNA 1: CAATCTGAATTCCGGTCTCCC
# DNA 2: TGGTGGCTACGACGGGATT
# B4: CACUACU (DNA:RNA)
# RNA: B1 RNA with U25C, C26A, A27C, C29A, A30C
# DNA 1: CAATCTGAATTCCGGTCTCCC
# DNA 2: TGGTGGCTACGACGGGATT
# B5: CAUAUAU (DNA:RNA)
# RNA: B1 RNA with U25C, C26A, A27U, U28A, C29U
# DNA 1: CAATCTGAATTCCGGTCTCCC
# DNA 2: TGGTGGCTACGACGGGATT
# B6: CGAAACU (DNA:RNA)
# RNA: B1 RNA with U25C, C26G, U28A, C29A, A30C
# DNA 1: CAATCTGAATTCCGGTCTCCC
# DNA 2: TGGTGGCTACGACGGGATT
# B7: GAGCAUG (DNA:RNA)
# RNA: GGGAGACCGGAAUUCAGAUUGUCCGAGCAUGUUAAAUCCCGUCGUAGCCACCA
# DNA 1: CAATCTGAATTCCGGTCTCCC
# DNA 2: TGGTGGCTACGACGGGATT
# B8: GAGAGCA (DNA:RNA)
# RNA: B7 RNA with C28A, A29G, U30C, G31A
# DNA 1: CAATCTGAATTCCGGTCTCCC
# DNA 2: TGGTGGCTACGACGGGATT
# B9: GAGAUUG (DNA:RNA)
# RNA: B7 RNA with C28A, A29U
# DNA 1: CAATCTGAATTCCGGTCTCCC
# DNA 2: TGGTGGCTACGACGGGATT
# B10: ACGAAUC (DNA:RNA)
# RNA: B7 RNA with G25A, A26C, C28A, G31C
# DNA 1: CAATCTGAATTCCGGTCTCCC
# DNA 2: TGGTGGCTACGACGGGATT
# B11: GAGAAUG (DNA:RNA)
# RNA: B7 RNA with C28A
# DNA 1: CAATCTGAATTCCGGTCTCCC
# DNA 2: TGGTGGCTACGACGGGATT
# B12: CGGAAUG (DNA:RNA)
# RNA: B7 RNA with G25C, A26G, C28A
# DNA 1: CAATCTGAATTCCGGTCTCCC
# DNA 2: TGGTGGCTACGACGGGATT
# B13: GUAAAUG (DNA:RNA)
# RNA: B7 RNA with A26U, G27A, C28A
# DNA 1: CAATCTGAATTCCGGTCTCCC
# DNA 2: TGGTGGCTACGACGGGATT
# B14: CUAAAUG (DNA:RNA)
# RNA: B7 RNA with G25C, A26U, G27A, C28A
# DNA 1: CAATCTGAATTCCGGTCTCCC
# DNA 2: TGGTGGCTACGACGGGATT
# B15: ACGAUUG (DNA:RNA)
# RNA: B7 RNA with G25A, A26C, C28A, A29U
# DNA 1: CAATCTGAATTCCGGTCTCCC
# DNA 2: TGGTGGCTACGACGGGATT
# B16: GAGACCG (DNA:RNA)
# RNA: B7 RNA with C28A, A29C, U30C
# DNA 1: CAATCTGAATTCCGGTCTCCC
# DNA 2: TGGTGGCTACGACGGGATT
# B17: GAGCAUC (DNA:RNA)
# RNA: B7 RNA with G31C
# DNA 1: CAATCTGAATTCCGGTCTCCC
# DNA 2: TGGTGGCTACGACGGGATT
# B18: ACGAAUG (DNA:RNA)
# RNA: B7 RNA with G25A, A26C, C28A
# DNA 1: CAATCTGAATTCCGGTCTCCC
# DNA 2: TGGTGGCTACGACGGGATT
# B19: CUAUAAG (DNA:RNA)
# RNA: B1 RNA with U25C, C26U, C29A, U31G
# DNA 1: CAATCTGAATTCCGGTCTCCC
# DNA 2: TGGTGGCTACGACGGGATT
# B20: GUCAGCC (DNA:RNA)
# RNA: B7 RNA with A26U, G27C, C28A, A29G, U30C, G31C
# DNA 1: CAATCTGAATTCCGGTCTCCC
# DNA 2: TGGTGGCTACGACGGGATT
# B21: GCACGGU (DNA:RNA)
# RNA: B1 RNA with U25G, U28C, C29G, A30G
# DNA 1: CAATCTGAATTCCGGTCTCCC
# DNA 2: TGGTGGCTACGACGGGATT
# B22: CUAAUAG (DNA:RNA)
# RNA: B1 RNA with U25C, C26U, U28A, C29U, U31G
# DNA 1: CAATCTGAATTCCGGTCTCCC
# DNA 2: TGGTGGCTACGACGGGATT
# B23: UCCGCGC (DNA:RNA)
# RNA: B1 RNA with A27C, U28G, A30G, U31C
# DNA 1: CAATCTGAATTCCGGTCTCCC
# DNA 2: TGGTGGCTACGACGGGATT
# B24: UAGAAUC (DNA:RNA)
# RNA: B7 RNA with G25U, C28A, G31C
# DNA 1: CAATCTGAATTCCGGTCTCCC
# DNA 2: TGGTGGCTACGACGGGATT
# B25: CAGAAUG (DNA:RNA)
# RNA: B7 RNA with G25C, C28A
# DNA 1: CAATCTGAATTCCGGTCTCCC
# DNA 2: TGGTGGCTACGACGGGATT
# B26: UAGAAUG (DNA:RNA)
# RNA: B7 RNA with G25U, C28A
# DNA 1: CAATCTGAATTCCGGTCTCCC
# DNA 2: TGGTGGCTACGACGGGATT
# B27: CCCAGAA (DNA:RNA)
# RNA: B1 RNA with U25C, A27C, U28A, C29G, U31A
# DNA 1: CAATCTGAATTCCGGTCTCCC
# DNA 2: TGGTGGCTACGACGGGATT
# B28: UAGAUUG (DNA:RNA)
# RNA: B7 RNA with G25U, C28A, A29U
# DNA 1: CAATCTGAATTCCGGTCTCCC
# DNA 2: TGGTGGCTACGACGGGATT
# B29: CAGAUUG (DNA:RNA)
# RNA: B7 RNA with G25C, C28A, A29U
# DNA 1: CAATCTGAATTCCGGTCTCCC
# DNA 2: TGGTGGCTACGACGGGATT
# B30: GAGCACA (DNA:RNA)
# RNA: B7 RNA with U30C, G31A
# DNA 1: CAATCTGAATTCCGGTCTCCC
# DNA 2: TGGTGGCTACGACGGGATT
# B31: UGGCUAC (DNA:RNA)
# RNA: B7 RNA with G25U, A26G, A29U, U30A, G31C
# DNA 1: CAATCTGAATTCCGGTCTCCC
# DNA 2: TGGTGGCTACGACGGGATT
# Molecular target: T1, RBFOX1 RRM RbFoxmut (Fox-RRM*)
# Experiment: EMSA; HiTS-Eq, 1 nM pool, 10 min; buffer printed only for the single-RNA assays: 10 mM Tris pH 7.5, 150 mM NaCl, 3.4 mM EDTA, 0.001% NP-40, 30 C
# Conditions: tags: His6 N-terminal (pET28a); label: 5' 32P
# Outline: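 These values rest on relative association constants, computed from read-count changes of each RNA species versus the control reaction and normalised to the cognate motif. Reads came from free RNA recovered by 8% native PAGE after purified RbFox RRM (wild type or mutant) at increasing concentrations was equilibrated for 10 min in 50 µL with 1 nM of a 5′-radiolabelled pool with 7 randomized nucleotides and DNA-annealed flanks.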
row,Binder,binding signal
1,B1,0.0991 KA relative to UGCAUGU
2,B2,0.095 KA relative to UGCAUGU
3,B3,0.0829 KA relative to UGCAUGU
4,B4,0.0793 KA relative to UGCAUGU
5,B5,0.114 KA relative to UGCAUGU
6,B6,0.0571 KA relative to UGCAUGU
7,B7,1.12 KA relative to UGCAUGU
8,B8,0.151 KA relative to UGCAUGU
9,B9,0.314 KA relative to UGCAUGU
10,B10,0.283 KA relative to UGCAUGU
11,B11,1.5 KA relative to UGCAUGU
12,B12,1.43 KA relative to UGCAUGU
13,B13,0.125 KA relative to UGCAUGU
14,B14,0.0852 KA relative to UGCAUGU
15,B15,0.234 KA relative to UGCAUGU
16,B16,0.0845 KA relative to UGCAUGU

row,Binder,binding signal
1,B17,0.278 KA relative to UGCAUGU
2,B18,1.2 KA relative to UGCAUGU
3,B19,0.0991 KA relative to UGCAUGU
4,B20,0.0902 KA relative to UGCAUGU
5,B21,0.289 KA relative to UGCAUGU
6,B22,0.0844 KA relative to UGCAUGU
7,B23,0.0955 KA relative to UGCAUGU
8,B24,0.125 KA relative to UGCAUGU
9,B25,1.17 KA relative to UGCAUGU
10,B26,0.953 KA relative to UGCAUGU
11,B27,0.0718 KA relative to UGCAUGU
12,B28,0.194 KA relative to UGCAUGU
13,B29,0.225 KA relative to UGCAUGU
14,B30,0.0821 KA relative to UGCAUGU
15,B31,0.0987 KA relative to UGCAUGU
